GoLoco inh red – inhibitors of human Gai1-RGS12 GoLoco interaction (red fluorophore); Gai1:RGS12 GoLoco peptide FP, rhodamine, 10 min; Potency, µM (highest dose often 61.6 µM), most hits filed as inhibitors; P63096; actives 0.44% (n = 230,000); active = well fitted inhibition curve with a large enough effect, not every such curve was filed as active; inactive = no such curve, though single readings can be large or run the other way; also: nearly all actives have a fitted effect of over 30% in size
TexasRed fluor – Texas Red fluorescence interference in TRb-SRC2 counter-screen. AID 1479. TRb/SRC2 Texas Red total fluorescence interference. actives 0.29% (n = 280,000). Potency, µM (top dose mostly 106 µM); active = well fitted curve in either direction with a large enough effect; inconclusive = small, poorly fitted or top-dose-only effect
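Flags fluorescent or light-absorbing compounds by total fluorescence, S + 2P, at 555 nm excitation and 632 nm emission. Mixture: 20 nM Texas Red SRC2 peptide, 0.6 uM human TRb LBD, 1 uM T3, 5% DMSO; compound exposure 5 h at ambient temperature.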
Tau fibril FP – tau fibrillization inhibition (FP); K18 P301L tau heparin fibrillization, Alexa594 FP, 6 h; Potency, µM (series often up to 57.7 µM), actives largely listed as inhibitors; AID 1468; actives 0.39% (n = 280,000); also: nearly all actives have a fitted effect of over 55% in size
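K18 P301L tau (15 uM unlabeled/0.24 uM Alexa 594-labeled, final) + compound + heparin 20 uM final; 100 mM NaOAc pH 7; 6 hr 37 C; ThT 30 uM final added, 1 hr RT; FP ex 555/em 632 nm.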
TRb-SRC2 inh – TRbeta-SRC2 interaction inhibition. TRbeta-SRC2 peptide binding, fluorescence polarization; receptor liganded with 1 µM T3. Potency, µM (highest dose often 106 µM), most hits filed as inhibitors. actives 0.065% (n = 280,000). P10828. AID 1469; also: nearly all actives have a fitted effect of over 50% in size
Target sequence (P10828 whole entry, looked up): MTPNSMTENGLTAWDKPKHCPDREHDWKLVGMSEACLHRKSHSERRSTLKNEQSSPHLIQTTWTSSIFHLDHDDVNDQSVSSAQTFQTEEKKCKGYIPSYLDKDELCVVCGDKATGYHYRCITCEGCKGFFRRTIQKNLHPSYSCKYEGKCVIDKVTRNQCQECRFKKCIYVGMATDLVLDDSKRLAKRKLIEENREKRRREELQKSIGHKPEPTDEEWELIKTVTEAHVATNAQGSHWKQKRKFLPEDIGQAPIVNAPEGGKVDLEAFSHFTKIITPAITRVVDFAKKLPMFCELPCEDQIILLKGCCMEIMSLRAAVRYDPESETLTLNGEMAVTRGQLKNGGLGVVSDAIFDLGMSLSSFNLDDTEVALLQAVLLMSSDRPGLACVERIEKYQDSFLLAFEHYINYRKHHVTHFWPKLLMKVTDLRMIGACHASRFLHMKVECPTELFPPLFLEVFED
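Human TRb LBD (0.6 uM) plus Texas Red-labeled SRC2 peptide (20 nM), 1uM T3, 5% DMSO, 5 hr at ambient temperature. Decreased polarization (555/632 nm) flags inhibition; data normalized to free and bound peptide controls.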
Tau fluor cs – counter-screen for tau fibril formation inhibitors. tau K18 P301L Alexa594 fluorescence, heparin fibrillization. Potency, µM (highest dose often 57.7 µM). actives 0.93% (n = 280,000). AID 1463; also: nearly all actives have a fitted effect of over 55% in size
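Human tau K18 P301L (15 uM unlabeled, 0.24 uM Alexa 594-labeled) in 100 mM sodium acetate pH 7 with 20 uM heparin, 6 hr at 37 C. ThT 30 uM added, 1 hr ambient; Alexa 594 FP and total fluorescence read at 555/632 nm.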
Tau ThT inhib – blocks human tau fibril formation measured by thioflavin T; recombinant tau K18 P301L (four-repeat tau fragment), heparin-induced fibrillization, ThT fluorescence; P10636; actives 2.1% (n = 270,000); Potency, µM (series often up to 57.4 µM), most hits filed as inhibitors; also: nearly all actives have a fitted effect of over 55% in size
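In this qHTS, human K18 P301L tau is incubated with compound and heparin for 6 hr at 37 C, and Thioflavin T fluorescence then reports fibril load.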
Hits are given with their value; 0 = inactive; ? = inconclusive; - = not tested or not shown; [ ] = dose if it differs, or a comment. An excerpt weighted towards active compounds, which were near 3.2% of everything screened. Unless noted, calls follow the shape of the dose curve; as a rule, active = well fitted curve in the direction sought with a large enough effect; inconclusive = small, poorly fitted or top-dose-only effect, or another doubt; inactive = no such curve, though single readings can be large; an effect the other way counts as inactive or inconclusive.

SMILES	GoLoco inh red	TexasRed fluor	Tau fibril FP	TRb-SRC2 inh	Tau fluor cs	Tau ThT inhib
O=C1CCCc2cc(S(=O)(=O)N3CCCC(C(=O)NCc4ccccc4Cl)C3)ccc2N1 (stereo not drawn)	-	0	0	0	0	0
O=C(O)CCC(=O)Nc1ccc(-n2ccc(C(F)(F)F)n2)cc1	0	0	0	0	0	-
CC1Cc2ccccc2N1S(=O)(=O)c1nnc(NC(=O)c2ccccc2)s1 (stereo not drawn)	-	0	0	0	0	?
Cc1ccc(CN(Cc2ccco2)C(=O)c2oc3ccc(C)cc3c2C)cc1	-	0	0	0	0	0
COc1ccc(CNS(=O)(=O)c2cc(C(=O)Nc3cc(Cl)cc(Cl)c3)ccc2F)cc1	-	0	3.55µM	0	3.55µM[quencher]	0
CC[C@@H]1C(c2ccccc2)=NN(c2ccc(Br)cc2)[C@H]1C(=O)N1CCOC1=O	0	0	0	0	7.94µM[quencher]	?
COc1ccc(Cc2nnc(N=Nc3c(O)[nH]c4ccc(Br)cc34)[nH]c2=O)cc1	0	0	0	0	0	16µM
COc1cc(NC(=O)Nc2cccc(Cl)c2)c(OC)cc1NC(=O)CN1CCCCC1	0	0	?	0	8.91µM[quencher]	?
CC(=O)Nc1ccc(Nc2nc(C)nc3c2oc2ccccc23)cc1	0	0	0	0	0	?
CCOC(=O)c1cc2c(=O)n3ccccc3nc2n(C(C)C)c1=NC(=O)c1cc2ccccc2o1	-	0	0	0	0	0
COc1ccc(Nc2nc(NN)nc(C)c2[N+](=O)[O-])cc1	0	0	0	0	?	14µM
C=CCOc1nc(OCC=C)nc(OCC=C)n1	-	0	-	0	-	-
CN(C)Cc1ccccc1-c1nc(N(C)C)c2ccccc2n1	0	-	-	-	-	-
Cc1ccc(OCC(=O)Nc2ccc3nc(Nc4cccc(Cl)c4)cc(C)c3c2)cc1	-	0	0	0	?	0
CC(C)C[C@H](NC(=O)[C@H](CCCCN)NC(=O)[C@H](CCC(N)=O)NC(=O)[C@H](Cc1cnc[nH]1)NC(=O)[C@H](Cc1cnc[nH]1)NC(=O)[C@@H](N)C(C)C)C(=O)N[C@H](C(=O)N[C@@H](Cc1ccccc1)C(=O)N[C@@H](Cc1ccccc1)C(=O)N[C@@H](C)C(=O)N[C@@H](CCC(=O)O)C(=O)N[C@@H](CC(=O)O)C(=O)N[C@H](C(=O)NCC(=O)N[C@@H](CO)C(=O)N[C@@H](CC(N)=O)C(=O)N[C@@H](CCCCN)C(=O)O)C(C)C)C(C)C	-	0	-	0	-	-
O=C(Nc1ccccc1F)Nc1cccc2ccc(O)cc12	0	0	?	0	14µM[quencher]	16µM
COc1ccccc1C(=O)NNC(=S)NC(=O)c1sc2ccccc2c1Cl	0	0	0	0	0	7.1µM
O=C1C(NS(=O)(=O)c2cccs2)=C(N2CCOCC2)C(=O)c2ccccc21	0	0	?	0	?	16µM
COCCCNC(=O)c1c(NC(=O)c2nc(S(C)(=O)=O)ncc2Cl)sc2c1CCCC2	-	0	0	0	0	12.6µM
CCOc1ccc(N=C/C=C/c2ccccc2)c(O)c1	0	0	?	0	?	4.5µM
CC[n+]1c(/C=C/N(C)c2ccccc2)oc2ccc(F)cc21	0	0	25.1µM	0	?	14.1µM
O=C(N/N=C/c1cccc([N+](=O)[O-])c1O)c1cccs1	0	0	0	0	0	5.01µM
COc1cccc(C2C3=C(N=c4s/c(=C\c5ccc(O)cc5)c(=O)n42)c2ccccc2CC3)c1OC (stereo not drawn)	0	0	0	0	?	?
O=C(Nc1nnc(S(=O)(=O)N2CCCCCC2)s1)c1ccccc1	-	?	0	0	?	14µM
COc1ccc(Oc2ncc3nc(-c4cn(C)c5ccccc45)c(=O)n(CCC#N)c3n2)cc1	0	-	-	-	-	-
COc1ccc(/C=C/c2cc(OC)c(OC)cc2CC[N+](C)(C)C)cc1	0	0	0	0	0	0
COc1ccc(NC(=O)C2CCN(S(=O)(=O)c3c(C)noc3/C=C/c3ccco3)CC2)cc1	-	0	0	0	?	0
C[C@@H]1CNCCN1S(=O)(=O)c1cccc2cnccc12	0	0	0	0	0	0

Screening data deposited in PubChem BioAssay by National Center for Advancing Translational Sciences (NCATS).
